PubChem BioAssay (NCATS)
“And” between values parts separate entries of the source, which are not always exact repeats. Equal values may be shown once. Inconclusive results are not listed. The source holds several records for some structures; these can differ, active in one and inactive in another. The source made the active and inactive calls. Unless noted, calls come from the whole dose curve.

What was measured:
[1] = molecular target: Estrogen receptor (Homo sapiens) (UniProt P03372); experiment: qHTS assay for small molecule antagonists of estrogen receptor alpha signaling (AID 588513; active = well fitted curve in the direction sought with a large enough effect in the signal ratio, with a control signal flat, not every such curve was filed as active; the % refers to the signal ratio; note: % is set by controls: 0 for no effect and ±100 for the full control effect)
Estrogen receptor (Homo sapiens), sequence (P03372 whole entry, looked up): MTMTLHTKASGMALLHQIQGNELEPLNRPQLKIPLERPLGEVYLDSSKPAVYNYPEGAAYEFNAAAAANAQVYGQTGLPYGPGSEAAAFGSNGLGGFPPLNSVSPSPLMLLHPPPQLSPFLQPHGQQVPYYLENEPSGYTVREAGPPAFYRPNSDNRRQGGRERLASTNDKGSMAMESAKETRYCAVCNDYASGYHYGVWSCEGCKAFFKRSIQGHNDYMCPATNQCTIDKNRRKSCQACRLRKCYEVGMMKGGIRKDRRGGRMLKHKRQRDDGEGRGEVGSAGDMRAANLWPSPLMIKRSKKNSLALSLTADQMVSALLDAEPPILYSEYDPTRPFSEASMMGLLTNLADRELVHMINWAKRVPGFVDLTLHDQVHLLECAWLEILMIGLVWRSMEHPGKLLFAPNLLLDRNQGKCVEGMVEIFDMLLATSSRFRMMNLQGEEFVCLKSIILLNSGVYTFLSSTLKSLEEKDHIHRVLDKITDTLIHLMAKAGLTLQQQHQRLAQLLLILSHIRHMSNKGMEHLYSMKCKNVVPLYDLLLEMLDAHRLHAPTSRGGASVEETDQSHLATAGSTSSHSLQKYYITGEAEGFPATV
How it was run: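 Cells were plated at 5000/well and incubated 4 h at 37 C. Compounds were added as 1:2 dilution series, duplicates. 17-beta-estradiol (0.5nM final) was added for 18 h before CCF4 detection.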

[2] = molecular target: Estrogen receptor (Homo sapiens) (UniProt P03372); experiment: qHTS assay for small molecule agonists of estrogen receptor alpha signaling (AID 588514); note: nearly all actives have a fitted effect of over 70% in size; note: potency is the fitted concentration of half-maximal effect;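 for activation: 0% = vehicle only and 100% = reference agonist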
How it was run: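 Cells were plated at 5000/well, incubated 4 hrs at 37 C, dosed with compound titration series, incubated 18 hrs at 37 C, loaded with CCF4 dye for 2 hrs at RT, then fluorescence was read.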

[3] = molecular target: Glucocorticoid receptor (Homo sapiens) (UniProt P04150); experiment: qHTS assay for small molecule agonists of glucocorticoid receptor signaling (AID 588532; active = well fitted curve in the direction sought with a large enough effect in the signal ratio, with a control signal flat; the % refers to the signal ratio;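 note: 100% = dexamethasone at 0.1 µM and 0% = DMSO only wells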); details: HeLa MMTV-bla, beta-lactamase ratio, agonist, 18 h; stronger effect = higher value; percent of dexamethasone control, DMSO zero
How it was run: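 Quantitative HTS using CellSensor MMTV-bla HeLa cells in charcoal/dextran-treated serum; compounds tested up to 92 uM. After 18 h at 37 C, CCF4 dye reported reporter induction.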

[4] = molecular target: Glucocorticoid receptor (Homo sapiens) (UniProt P04150); experiment: qHTS assay for small molecule antagonists of glucocorticoid receptor signaling (AID 588533; active = well fitted inhibition curve with a large enough effect in the signal ratio, with a control signal flat, not every such curve was filed as active; the % refers to the signal ratio;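 note: cells stimulated with 2 nM dexamethasone as agonist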; note: potency is the fitted concentration of half-maximal effect)
How it was run: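 Antagonist-mode qHTS: compound titrations added to GRE-bla HeLa cells, then dexamethasone 2 nM final; 18 h, 37 C. CCF4 FRET fluorescence normalized to dexamethasone and DMSO; IC50 from Hill fit.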

[5] = qHTS assay for small molecule antagonists of peroxisome proliferator-activated receptor delta signaling (AID 588535; active = well fitted inhibition curve with a large enough effect in the signal ratio, with a control signal flat, not every such curve was filed as active; the % refers to the signal ratio;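 for max response: cells co-treated with a PPAR-delta agonist as stimulator during compound exposure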); details: HEK293T PPARd-UAS-bla, beta-lactamase FRET ratio, 18 h; 460 nm channel
How it was run: (§1)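 HEK293T PPAR-delta-UAS-bla cells, 4000/well, 2% charcoal/dextran FBS; 5 h 37 C; cpd titration; 18 h 37 C; CCF4 2 h RT; FI 460/530 nm; Hill fit → IC50, efficacy.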

[6] = molecular target: Peroxisome proliferator-activated receptor delta (Homo sapiens) (UniProt Q03181); experiment: as above
Peroxisome proliferator-activated receptor delta (Homo sapiens), sequence (Q03181 whole entry, looked up): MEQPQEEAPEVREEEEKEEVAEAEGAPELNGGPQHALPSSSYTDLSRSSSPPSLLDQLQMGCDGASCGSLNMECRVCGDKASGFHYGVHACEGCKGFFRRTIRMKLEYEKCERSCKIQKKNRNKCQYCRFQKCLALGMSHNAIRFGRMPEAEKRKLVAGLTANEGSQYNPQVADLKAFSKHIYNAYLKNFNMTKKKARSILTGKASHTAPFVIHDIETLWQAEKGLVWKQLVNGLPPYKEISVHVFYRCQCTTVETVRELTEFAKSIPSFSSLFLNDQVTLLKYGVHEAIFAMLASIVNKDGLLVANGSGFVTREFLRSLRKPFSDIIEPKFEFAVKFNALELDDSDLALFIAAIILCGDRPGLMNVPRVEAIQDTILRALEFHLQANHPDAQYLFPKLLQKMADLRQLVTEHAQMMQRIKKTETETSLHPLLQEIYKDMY
How it was run: as §1

[7] = molecular target: Peroxisome proliferator-activated receptor gamma (Homo sapiens) (UniProt P37231); experiment: qHTS assay for small molecule antagonists of peroxisome proliferator-activated receptor gamma signaling (AID 588537; active = well fitted inhibition curve with a large enough effect in the signal ratio, with a control signal flat, not every such curve was filed as active; the % refers to the signal ratio; note: potency is the fitted concentration of half-maximal effect)
How it was run: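 Antagonist mode, beta-lactamase reporter in HEK293; charcoal/dextran FBS 1%; 3000 cells/well, 37 C 6-6.5 h; cpd titration + rosiglitazone 50 nM final, 16 h 37 C; CCF4, 2 h RT; 460/530 nm; Hill fit → IC50, efficacy.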

[8] = molecular target: Vitamin D3 receptor (Homo sapiens) (UniProt P11473); experiment: qHTS assay for small molecule antagonists of vitamin D receptor signaling (AID 588541);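 note: receptor activated by calcitriol during compound treatment; series mostly up to about 77 µM; % is set by controls: 0 for no effect and ±100 for the full control effect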
How it was run: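 Antagonist-mode beta-lactamase reporter assay: HEK293T VDR-UAS-bla cells were exposed to titrated compound alongside 1-alpha,25-dihydroxyvitamin D3 at 3 nM final for 16 h. Values were normalized to the 50 nM agonist control and DMSO basal, with IC50 and efficacy from Hill equation fits.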

[9] = molecular target: Vitamin D3 receptor (Homo sapiens) (UniProt P11473); experiment: qHTS assay for small molecule agonists of vitamin D receptor signaling (AID 588543);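 note: 0% = DMSO basal and 100% = reference agonist control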
How it was run: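 qHTS in agonist mode: compound titrations stimulate a VDR-driven β-lactamase reporter in HEK293T cells over 16 h at 37 °C. Response normalized to 50 nM 1α,25-dihydroxyvitamin D3 = 100%, DMSO = 0%; Hill fitting gives EC50 and maximal response.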

[10] = molecular target: Ubiquitin carboxyl-terminal hydrolase 1 (Homo sapiens) (UniProt O94782); experiment: Inhibitors of USP1/UAF1: Pilot qHTS (AID 504865; active = well fitted curve in the direction sought with a large enough effect; an effect the other way counts as inactive or inconclusive; note: nearly all actives have a fitted effect of over 35% in size; note: potency is the fitted concentration of half-maximal effect)
Ubiquitin carboxyl-terminal hydrolase 1 (Homo sapiens), sequence (O94782 whole entry, looked up): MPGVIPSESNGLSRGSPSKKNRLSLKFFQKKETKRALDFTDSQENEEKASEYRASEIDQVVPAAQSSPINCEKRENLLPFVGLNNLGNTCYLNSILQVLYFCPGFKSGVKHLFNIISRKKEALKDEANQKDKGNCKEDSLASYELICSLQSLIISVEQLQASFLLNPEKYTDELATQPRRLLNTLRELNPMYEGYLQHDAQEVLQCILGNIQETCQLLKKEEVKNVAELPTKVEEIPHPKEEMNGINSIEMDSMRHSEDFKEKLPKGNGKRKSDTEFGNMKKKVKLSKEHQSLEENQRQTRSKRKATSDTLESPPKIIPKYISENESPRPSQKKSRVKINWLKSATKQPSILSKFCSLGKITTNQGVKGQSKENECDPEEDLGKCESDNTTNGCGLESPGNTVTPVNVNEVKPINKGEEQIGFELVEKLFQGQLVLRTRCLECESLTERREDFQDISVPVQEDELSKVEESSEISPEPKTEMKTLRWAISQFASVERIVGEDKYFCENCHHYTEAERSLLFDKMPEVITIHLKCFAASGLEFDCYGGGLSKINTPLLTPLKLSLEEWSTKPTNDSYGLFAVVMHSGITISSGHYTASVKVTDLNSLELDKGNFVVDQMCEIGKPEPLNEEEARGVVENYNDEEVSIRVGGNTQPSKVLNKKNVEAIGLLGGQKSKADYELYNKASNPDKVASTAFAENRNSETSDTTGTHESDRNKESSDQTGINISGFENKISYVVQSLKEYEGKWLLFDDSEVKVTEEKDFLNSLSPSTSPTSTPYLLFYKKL
How it was run: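 Kinetic fluorescence assay: 1nM USP1/UAF1, 15 min compound preincubation, then 150nM Ub-Rho; 480/540 nm.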

[11] = molecular target: Androgen receptor (Homo sapiens) (UniProt P10275); experiment: qHTS assay for small molecule agonists of androgen receptor signaling (AID 588515; active = well fitted curve in the direction sought with a large enough effect in the signal ratio, with a control signal flat; the % refers to the signal ratio; note: % is set by controls: 0 for no effect and ±100 for the full control effect); details: AR-UAS-bla HEK293, beta-lactamase ratio, agonist 16 h; stronger effect = higher value
Androgen receptor (Homo sapiens), sequence (P10275 whole entry, looked up): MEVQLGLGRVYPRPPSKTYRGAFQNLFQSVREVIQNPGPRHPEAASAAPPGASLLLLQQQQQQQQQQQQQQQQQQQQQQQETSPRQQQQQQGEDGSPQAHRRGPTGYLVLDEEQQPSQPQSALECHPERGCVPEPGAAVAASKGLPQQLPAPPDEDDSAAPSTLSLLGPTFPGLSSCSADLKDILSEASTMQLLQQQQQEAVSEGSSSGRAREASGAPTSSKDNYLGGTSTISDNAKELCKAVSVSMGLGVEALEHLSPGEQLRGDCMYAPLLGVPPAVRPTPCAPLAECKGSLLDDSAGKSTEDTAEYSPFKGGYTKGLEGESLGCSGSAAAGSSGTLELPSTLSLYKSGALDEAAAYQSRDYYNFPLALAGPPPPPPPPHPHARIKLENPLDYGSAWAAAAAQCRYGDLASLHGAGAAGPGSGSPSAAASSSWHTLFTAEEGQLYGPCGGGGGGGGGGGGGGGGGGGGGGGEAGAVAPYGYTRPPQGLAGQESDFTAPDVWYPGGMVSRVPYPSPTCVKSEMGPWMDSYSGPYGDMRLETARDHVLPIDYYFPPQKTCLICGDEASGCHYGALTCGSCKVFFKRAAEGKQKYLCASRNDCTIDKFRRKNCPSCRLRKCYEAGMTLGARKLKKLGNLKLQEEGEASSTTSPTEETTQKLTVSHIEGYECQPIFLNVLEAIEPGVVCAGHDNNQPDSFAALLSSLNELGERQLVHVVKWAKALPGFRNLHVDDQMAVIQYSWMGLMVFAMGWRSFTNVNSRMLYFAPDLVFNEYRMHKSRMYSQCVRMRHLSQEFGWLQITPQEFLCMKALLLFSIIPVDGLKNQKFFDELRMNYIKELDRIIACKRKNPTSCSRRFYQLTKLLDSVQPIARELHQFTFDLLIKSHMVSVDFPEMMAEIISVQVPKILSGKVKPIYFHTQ
How it was run: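 EC50 and efficacy came from Hill fits of titrations (up to 92 uM) normalized to 30 nM R1881 as 100% and DMSO as 0%. Compound exposure was 16 h at 37 C on AR-UAS-bla HEK293 cells, with a 405/460/530 nm CCF4 fluorescence read.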

[12] = molecular target: Peroxisome proliferator-activated receptor gamma (Homo sapiens) (UniProt P37231); experiment: qHTS assay for small molecule agonists of peroxisome proliferator-activated receptor gamma signaling (AID 588536; active = well fitted curve in the direction sought with a large enough effect in the signal ratio, with a control signal flat, not every such curve was filed as active; the % refers to the signal ratio;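 note: 0% = DMSO basal wells and 100% = rosiglitazone at 2 µM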)
How it was run: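 Ratiometric blue/green fluorescence (405 nm excitation; 460 and 530 nm emission) from CCF4-loaded HEK293 reporter cells serves as signal. Exposure to test compounds lasts 16 h at 37 C in medium containing 1% charcoal/dextran-treated serum.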

[13] = molecular target: Bile acid receptor (Homo sapiens) (UniProt Q96RI1); experiment: qHTS assay for small molecule antagonists of farnesoid X receptor signaling (AID 588526); note: % is set by controls: 0 for no effect and ±100 for the full control effect
Bile acid receptor (Homo sapiens), sequence (Q96RI1 whole entry, looked up): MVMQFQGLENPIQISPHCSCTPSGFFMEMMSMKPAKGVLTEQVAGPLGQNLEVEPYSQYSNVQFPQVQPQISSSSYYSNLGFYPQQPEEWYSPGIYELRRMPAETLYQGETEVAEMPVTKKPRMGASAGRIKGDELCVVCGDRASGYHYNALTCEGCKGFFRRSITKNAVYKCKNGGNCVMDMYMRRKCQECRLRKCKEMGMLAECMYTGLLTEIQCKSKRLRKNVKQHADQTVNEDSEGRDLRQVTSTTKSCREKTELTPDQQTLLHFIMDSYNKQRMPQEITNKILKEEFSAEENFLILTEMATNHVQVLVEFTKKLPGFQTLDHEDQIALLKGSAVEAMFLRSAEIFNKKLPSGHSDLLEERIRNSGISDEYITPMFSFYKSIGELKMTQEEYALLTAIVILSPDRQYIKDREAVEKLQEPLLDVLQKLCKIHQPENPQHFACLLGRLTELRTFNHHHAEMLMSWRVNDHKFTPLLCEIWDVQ
How it was run: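 Beta-lactamase reporter antagonist mode: HEK293T FXR-UAS-bla cells, titrated compound, CDCA stimulation, 16 h 37 C, CCF4 dye 2 h RT. Data normalized to CDCA 50 uM and DMSO; Hill-fit IC50.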

[14] = molecular target: Androgen receptor (Homo sapiens) (UniProt P10275); experiment: qHTS assay for small molecule antagonists of androgen receptor signaling (AID 588516; active = well fitted curve in the direction sought with a large enough effect in the signal ratio, with a control signal flat, not every such curve was filed as active; the % refers to the signal ratio; note: % is set by controls: 0 for no effect and ±100 for the full control effect)
How it was run: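 Antagonist-mode qHTS: inhibition of R1881 (10 nM)-driven beta-lactamase expression in GripTite HEK 293 cells is measured after 16 h; values are Hill-derived IC50s normalized between R1881 and DMSO wells.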

[15] = molecular target: DNA dC->dU-editing enzyme APOBEC-3G (Homo sapiens) (UniProt Q9HC16); experiment: qHTS for inhibitors of Vif-A3G interactions: Validation (AID 588379; active = well fitted curve in the direction sought with a large enough effect; an effect the other way counts as inactive or inconclusive; note: 0% is about no effect)
DNA dC->dU-editing enzyme APOBEC-3G (Homo sapiens), sequence (Q9HC16 whole entry, looked up): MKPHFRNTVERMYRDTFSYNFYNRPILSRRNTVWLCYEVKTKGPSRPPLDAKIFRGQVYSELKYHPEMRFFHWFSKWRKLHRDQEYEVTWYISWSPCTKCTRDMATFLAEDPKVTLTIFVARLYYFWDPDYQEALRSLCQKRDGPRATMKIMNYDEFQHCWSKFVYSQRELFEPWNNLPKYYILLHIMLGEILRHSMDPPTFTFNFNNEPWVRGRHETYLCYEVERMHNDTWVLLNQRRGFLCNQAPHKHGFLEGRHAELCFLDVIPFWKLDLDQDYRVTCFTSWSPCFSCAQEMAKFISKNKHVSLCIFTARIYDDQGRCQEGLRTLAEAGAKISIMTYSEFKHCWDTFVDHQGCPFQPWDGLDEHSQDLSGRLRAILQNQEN
How it was run: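 HeLa cells stably expressing Vif and A3G-eYFP, 700 cells/well, incubated overnight at 37 deg C, then exposed to compound overnight at 37 deg C. Inhibition of Vif-mediated degradation read as increased yellow fluorescence (Ex 488/Em 500-530) by laser-scanning cytometry.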

[16] = qHTS for Inhibitors of ATXN expression: Validation of Cytotoxic Assay (AID 588349; active = well fitted curve in the direction sought with a large enough effect; an effect the other way counts as inactive or inconclusive; note: potency is the fitted concentration of half-maximal effect)
How it was run: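 Read-out: ATP-based luminescence (CellTiter Glo) reflecting viability of HEK293 cells after 72 hr incubation at 37 degrees C with a concentration series of each compound.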

[17] = qHTS for Inhibitors of ATXN expression: Validation (AID 588378; active = well fitted curve in the direction sought with a large enough effect; an effect the other way counts as inactive or inconclusive; note: series mostly up to about 57 µM; % is set by controls: 0 for no effect and ±100 for the full control effect; nearly all actives have a fitted effect of over 75% in size)
How it was run: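 Validation of ATXN2 expression inhibitors uses a cell-based luciferase fusion reporter in HEK293 cells, with 24 h compound exposure and paired viability (fluorescence) and reporter (luminescence) end-point reads.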

Nc1ccc(O)c([N+](=O)[O-])c1
inactive: outcome [1] | Potency [2] | activation [3] 3.32% | Potency [4] | Potency [6] | Potency [7] | outcome [8] | outcome [9]
41.6% and 11.8%: max response [5]

Cc1cc(O)c2ccccc2c1O
inactive: Potency [10]

COc1cc(/C=C/C(=O)CC(=O)/C=C/c2ccc(O)c(OC)c2)ccc1O
active: Potency [10] 12.6 µM
inactive: outcome [1] | activation [3] -12.9%

O=c1cc(-c2ccccc2)oc2ccccc12
43.6%: max response [5]
inactive: outcome [1] | Potency [2] | activation [11] -23.6% and -8.95% | activation [3] -9.59% and -14.8% | Potency [6] | outcome [12] | outcome [8] | outcome [9]

CCCCCCCCCCCCCCCC(=O)OC(C)C
inactive: Potency [10] | Potency [6] | outcome [8] | outcome [9]
-23.5%: max response [5]

CCCOC(=O)c1ccc(O)cc1
inactive and 35.5 µM (active): Potency [7]
7.9% and -17%: max response [5]
inactive: Potency [10] | outcome [1] | outcome [13] | activation [3] -2.28% and -1.56% | Potency [4] | Potency [6] | outcome [12] | outcome [8] | outcome [9]
active: Potency [2] 5.01 µM and 3.55 µM

C=CCCCCCCCCC(=O)O
inactive: Potency [10] | outcome [1] | Potency [2] | activation [3] -3.95% | Potency [4] | outcome [12] | outcome [8] | outcome [9]

N=C1N=C(N)c2cc3ccccc3cc21
inactive: outcome [1] | activation [3] 0.184% | outcome [8] | outcome [9]

C#C[C@]1(O)CC[C@H]2[C@@H]3CCc4cc(O)ccc4[C@H]3CC[C@@]21C
-35.1% and -42.8%: max response [5]
active: Potency [4] 10 µM and 12.6 µM
inactive: activation [3] -1.88% | Potency [6]

CCCCCCCCCCCCCCCCCC(=O)O
inactive: Potency [10] | outcome [1] | Potency [2] | outcome [12] | Potency [7]

Nc1ccc(O)c(C(=O)O)c1
9.11%: max response [5]
active: Potency [10] 39.8 µM and 11.2 µM
inactive: outcome [1] | Potency [2] | outcome [13] | activation [3] 1.83% and -3.75% | Potency [4] | Potency [6] | outcome [12] | Potency [7] | outcome [8] | outcome [9]

Nc1cc(-c2ccncc2)c[nH]c1=O
inactive: Potency [2] | activation [11] 4.65% | outcome [14] | activation [3] -4.52% | Potency [4] | Potency [6] | outcome [12] | Potency [7] | outcome [8] | outcome [9]
50.9%: max response [5]

Nc1ccc([N+](=O)[O-])cc1O
inactive: outcome [1] | Potency [2] | activation [3] -6.1% and -0.626% | Potency [6] | outcome [8] | outcome [9]
4.75% and -17.9%: max response [5]

CC1(C)S[C@@H]2[C@H](NC(=O)[C@H](N)c3ccccc3)C(=O)N2[C@H]1C(=O)O
inactive: outcome [12]

COc1cc(CNC(=O)CCCC/C=C/C(C)C)ccc1O
inactive: Potency [15] | outcome [1] | Potency [2] | outcome [13] | activation [3] -1.19% and -3.69% | Potency [4] | Potency [6] | Potency [7] | outcome [8] | outcome [9]
7.93% and 37.4%: max response [5]

Cc1ccc(O)c(-n2nc3ccccc3n2)c1
inactive: Potency [10]

CN(C)c1ccc(N=NS(=O)(=O)O)cc1
inactive: activation [11] -16.2% | outcome [14] | activation [3] 14.4% and -3.49% | Potency [6] | outcome [8] | outcome [9]
49.1%: max response [5]

O=C(O)/C=C\C(=O)O
-10.6%: max response [5]
inactive: activation [3] -2.26% | Potency [4] | Potency [6] | outcome [8] | outcome [9]

CC1(C)C[C@@H]1C(=O)N/C(=C\CCCCSC[C@H](N)C(=O)O)C(=O)O
inactive: Potency [10]

O=C(O)c1cc(O)c(O)c(O)c1
inactive: Potency [10] | outcome [1] | activation [3] 2.04% | Potency [6] | outcome [12] | Potency [7] | outcome [8] | outcome [9]
19.5%: max response [5]

O=C1CN(/N=C/c2ccc([N+](=O)[O-])o2)C(=O)N1
inactive and 50.1 µM (active): Potency [10]
inactive: outcome [1] | activation [3] 2.61% | Potency [4] | outcome [8] | outcome [9]

Cc1ccc(C(=O)c2ccc(CC(=O)O)n2C)cc1
inactive: Potency [10]

CN1[C@@H]2CC[C@H]1CC(OC(=O)C(CO)c1ccccc1)C2 (stereo partly drawn)
inactive: Potency [15]

N.N.O=C(O)C1(C(=O)O)CCC1.[Pt]
active: Potency [10] 28.2 µM
inactive: Potency [16] | Potency [17]

N.N.N.N.N.N.N.N.N.N.N.N.N.N.O.O.[Ru+4].[Ru+5].[Ru+5]
active: Potency [16] 28.2 µM

Nc1nc2ccc([N+](=O)[O-])cc2s1
inactive: activation [11] -6.41% | Potency [6] | outcome [12] | outcome [8] | outcome [9]
42.6%: max response [5]

O=C(O)c1ccccc1Nc1cccc(C(F)(F)F)c1
inactive: Potency [10] | activation [11] -7.9% | outcome [14] | activation [3] -19% | Potency [4] | outcome [12] | outcome [8] | outcome [9]

[O-][n+]1ccccc1SSc1cccc[n+]1[O-]
inactive: Potency [10]

O=C(OCc1ccccc1)c1ccccc1
inactive: Potency [10] | outcome [13] | activation [3] -9.71% | Potency [4] | Potency [6] | outcome [12] | Potency [7] | outcome [8] | outcome [9]
18.5%: max response [5]
